Data published in PubChem BioAssay AID1209 (Sanford-Burnham Center for Chemical Genomics, 2008).
Screen size: about 190,000 compounds; about 810 (0.43%) were called active. Rule as the data show it: active = inhibition above about 50%; inactive = the rest. Only a selection was taken, and actives are over-represented in it overall.

The molecules below were run against Mannose-6-phosphate isomerase (Homo sapiens) (UniProt P34949) (assay: inhibitors of human PMI, primary screen, biochemical, fluorescence intensity, coupled assay (AID 1209;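 also: plate controls were DMSO vehicle for no effect and wells lacking substrate for full effect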)). Details: purified PMI enzyme, at 20 µM, stronger effect = higher value.
Sequence of Mannose-6-phosphate isomerase (Homo sapiens) (P34949 whole entry, looked up): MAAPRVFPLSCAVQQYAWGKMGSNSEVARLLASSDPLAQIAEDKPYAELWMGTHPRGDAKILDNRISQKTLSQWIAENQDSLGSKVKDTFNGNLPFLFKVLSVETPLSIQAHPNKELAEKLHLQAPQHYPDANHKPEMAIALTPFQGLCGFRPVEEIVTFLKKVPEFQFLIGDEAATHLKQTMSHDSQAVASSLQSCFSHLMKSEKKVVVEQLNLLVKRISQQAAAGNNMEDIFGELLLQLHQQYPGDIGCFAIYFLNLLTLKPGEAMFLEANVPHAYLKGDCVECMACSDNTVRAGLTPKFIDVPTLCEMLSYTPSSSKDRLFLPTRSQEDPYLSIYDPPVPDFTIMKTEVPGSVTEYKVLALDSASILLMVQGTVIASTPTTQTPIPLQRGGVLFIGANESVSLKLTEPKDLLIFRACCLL

Compound | inhibition
CSc1cccc(NC(=S)N2CCC(N(C)C3CCCCC3C)CC2)c1 (configuration not stated) | -2.7% (inactive)
COc1ccc(N2C(=O)CSCC2=O)cc1OC | 1.2% (inactive)
COc1ccc(NC(=S)NCC2CCN(c3ccc(OC)cc3)C2)cc1 (configuration not stated) | 49.3% (inactive)
Cc1ccc(-n2c(O)c(C=NC3CCS(=O)(=O)C3)c3ccccc3c2=O)cc1 (configuration not stated) | 5.7% (inactive)
Cc1ccc(S(=O)(=O)O/N=C2\CCCc3ccccc32)cc1 | 9.6% (inactive)
COC(=O)CCCNc1ncccc1[N+](=O)[O-] | -0.5% (inactive)
COCc1c(C#N)c(NCCc2ccccc2)nc(C)c1[N+](=O)[O-] | 11.3% (inactive)
COc1ccc(N/C=C2/CCCCC2=O)cc1 | 18.1% (inactive)
CC(C)c1nc(CN2CCCCC2)cc(=O)[nH]1 | 8.6% (inactive)
COC(=O)C1=C(C(=O)OC)SC2(S1)C(C(=O)OC)=C(C(=O)OC)SC1=C2c2cccc(C)c2NC1(C)C | 24.5% (inactive)
Cc1sc(/N=C/c2c(O)ccc3ccccc23)c(C#N)c1C | -6% (inactive)
CCOc1cc(C2CC(=O)N3CN(C4CCCCC4)CSC3=C2C#N)ccc1O (configuration not stated) | 54.5% (active)
CCn1c(COc2cccc3ccccc23)nnc1SCC(=O)OC1CCCCC1 | 17.8% (inactive)
NS(=O)(=O)c1ccc(CCNC(=O)c2ccc3nc4ccc(Cl)cc4c(=O)n3c2)cc1 | -11.6% (inactive)
CCOC(=O)Cc1csc(NC(=O)c2cc(=O)c3ccccc3o2)n1 | -7.8% (inactive)
CC(C)c1ccc(/C=N/Nc2cc(N3CCOCC3)nc(N3CCOCC3)n2)cc1 | 77% (active)
CC1(O)C(=O)c2ccccc2N(c2ccccc2)C1=O (configuration not stated) | -6.5% (inactive)
Nc1ccc(N2CCCCCC2)cc1 | -3.3% (inactive)
CCn1c(SCC(=O)NC2CCS(=O)(=O)C2)nnc1-c1ccccc1 (configuration not stated) | -4.5% (inactive)
Cc1ccc(CNC(=O)CCNC(=O)c2ccco2)cc1 | -8.4% (inactive)
CC1=C/C(=N\OS(=O)(=O)c2ccccc2)C(C)=CC1=O | 106% (active)
Cc1ccc(-n2c(=O)[nH]c3ncccc3c2=O)cc1 | 12.9% (inactive)
O=[N+]([O-])c1c(NCCO)cc(N2CCN(Cc3ccc4c(c3)OCO4)CC2)c2nonc12 | 55.4% (active)

Compound | inhibition
Cc1ccc(O)c(C(=O)c2cnc3c(c2)CN(C)C(=O)N3)c1 | 3.7% (inactive)
NCCCC[C@@H]1NC(=O)[C@H](CCC(=O)O)NC(=O)c2cc([N+](=O)[O-])cc(I)c2OCC[C@@H](C(N)=O)NC1=O | -36.4% (inactive)
COc1ccc([N+](=O)[O-])cc1NC(=O)CCN1CCN(C)CC1 | -0.2% (inactive)
CCOc1ccc(CNc2ccc(CNc3ncn[nH]3)cc2)cc1 | 9.7% (inactive)
CC1CCCCN1Cc1c(O)ccc2c(=O)c(-c3nc4ccccc4s3)c(N)oc12 (configuration not stated) | 58% (active)
Cc1c(Nc2cc(N3CCCCCC3)c3nonc3c2[N+](=O)[O-])c(=O)n(-c2ccccc2)n1C | 55% (active)
N#CCCn1cc(C(=O)O)c(-c2cc3ccccc3o2)n1 | -2.3% (inactive)
COc1cccc(CNC(=O)CCC2CCCN(C3CCOCC3)C2)c1 (configuration not stated) | 5.9% (inactive)
O=C(CSc1nc2c(sc3ccccc32)c(=O)n1CCCN1CCCC1)NCC1CCCO1 (configuration not stated) | -1% (inactive)
O=c1[nH]c(-c2ccccn2)nc2ccccc12 | 19.5% (inactive)
O=C(CSC1CC(=O)N(c2ccc(C(=O)O)cc2)C1=O)Nc1ccc(Cl)cc1 (configuration not stated) | -7.6% (inactive)
COC(=O)C(C(=O)OC)c1ccc(-n2cccc2)cc1 | 11% (inactive)
COc1ccc(N=C2SCC(=O)N2Cc2ccccc2)cc1 | -10.8% (inactive)
N#CC(=C1CCCC1)c1nc(-c2cc3ccccc3oc2=O)cs1 | 1.4% (inactive)
O=c1c2ccccc2sn1-c1ccccc1 | 87.2% (active)
CCOC(=O)CNC(=S)n1ncnc1N | -9.1% (inactive)
CCN1C(=O)CSc2ccc(C(=O)OC)cc21 | -2.3% (inactive)
Cc1oc2c(c1C(=O)O)C(=O)c1ccccc1C2=O | -55.2% (inactive)
O=[N+]([O-])c1cccc(-c2noc(COc3ccccc3)n2)c1 | 57.3% (active)
Cc1cc(C(=O)N/N=C/c2cccc([N+](=O)[O-])c2O)n[nH]1 | 52.3% (active)
Cn1c(=O)c2c(nc(CN3CCOCC3)n2CCCO)n(C)c1=O | -8.2% (inactive)
COc1cc(OC)cc(C(=O)NNC(=O)Cc2ccc(OC)c(S(=O)(=O)N3CCOCC3)c2)c1 | 2.7% (inactive)
O=C(Nc1cnn(Cc2ccc(F)cc2)c1)C(c1ccccc1)c1ccccc1 | 16% (inactive)

Compound | inhibition
O=C(c1cnn2c(C(F)F)cc(C3CC3)nc12)N1CCCC1 | -5.5% (inactive)
CCN(CC)c1ccc(/C=N/Nc2nc3ccccc3[nH]2)c(O)c1 | 29.1% (inactive)
COCC(=O)N(C)c1nnc(-c2ccccn2)s1 | 102% (active)
COc1cccc(C(=O)OCC(=O)NCCc2ccccc2)c1OC | -5.9% (inactive)
CCn1c(N)c(C(N)=O)sc1=S | 18.4% (inactive)
COc1cc(C(=O)ON=C2C(C)=CC(=O)C=C2C)cc(OC)c1OC | 59.4% (active)
COC(=O)c1ccc(NC(=O)CSc2nnc(C)n2-c2ccccc2)cc1 | 9.9% (inactive)
CCOC(=O)c1sc(=S)n(-c2cc(F)ccc2F)c1N | 37.9% (inactive)
CCOC(=O)c1oc2ccccc2c1NC(=O)CN1CCOCC1 | -0.8% (inactive)
CCOc1ccc(-c2nnc(-c3ccccc3)o2)cc1 | -0.3% (inactive)
Oc1ccccc1-c1csc(-c2ccccc2)n1 | 12.8% (inactive)
Cc1ccc2c(c1)sc(C)[n+]2CCCS(=O)(=O)[O-] | 9.6% (inactive)
Oc1ccc(/C=N/NC(=S)Nc2cccnc2)c(O)c1 | -1.2% (inactive)
COc1cc(C(=O)Nc2ccc(C(C)=O)cc2)c(Br)c(OC)c1OC | 2.4% (inactive)
CNc1ccc2nnc(C(F)(F)C(F)(F)C(F)(F)F)n2n1 | -0.7% (inactive)
CN(C)/C=C1\C(=O)N(c2ccc([N+](=O)[O-])cc2)N=C1c1ccccc1 | 24.5% (inactive)
O=C(CSc1nc2cc(S(=O)(=O)N3CCOCC3)ccc2o1)Nc1c(F)cccc1F | 31.9% (inactive)
Cc1ccc2c(C(=O)CN3CCN(c4ccccc4)CC3)c(C)[nH]c2c1 | -4.7% (inactive)
COc1cccc(/C=N/N2CCOCC2)c1O | 4.9% (inactive)
CCCn1c(CNS(=O)(=O)c2ccc(C)cc2)nc2ccccc21 | 83.3% (active)
Cc1cc(C(=O)Nc2cccc3ccccc23)n(-c2ccccc2)n1 | -11.6% (inactive)
O=C(CSc1ncccn1)N1CCN(C(c2ccccc2)c2ccccc2)CC1 | 20.8% (inactive)
Cc1cc(=O)c2cc(Br)ccc2[nH]1 | 0.3% (inactive)

Compound | inhibition
CN(CCO)c1nc(N)c2c(N)nc3c(c2c1C#N)CC(=O)N3C1CCCC1 | 64% (active)
COc1ccc(-n2c(=S)[nH]c3c(sc(=S)n3-c3ccccc3)c2=O)c(OC)c1 | 62.6% (active)
COc1ccc(N(CC(=O)N/N=C/c2ccc(-c3ccc([N+](=O)[O-])cc3)o2)S(=O)(=O)c2ccc(C)cc2)cc1 | -2.3% (inactive)
Cc1nn(C)c(C)c1CS(=O)(=O)c1ccccc1 | -8.9% (inactive)
CN=c1scc(-c2cccs2)n1/N=C/c1ccccc1O | 5.2% (inactive)
Cc1ccc(S(=O)(=O)NCC(=O)N(c2ccccc2)C(C(=O)NCc2ccccc2)c2ccco2)cc1 (configuration not stated) | 57.1% (active)
O=C(COC(=O)Cc1ccc(Br)cc1)NC1CCCCC1 | -3.4% (inactive)
Cc1nnc(SCC(=O)N2CC(=O)Nc3ccccc32)n1C | -5.6% (inactive)
Cn1nnnc1SCc1ccc(C(=O)Nc2ccccc2F)cc1 | 9% (inactive)
O=C(CCC1CCCCC1)NCCN1C2=NC[C@H](Cc3ccc(O)cc3)N2C[C@H]1Cc1ccc(O)cc1 | 5% (inactive)
COc1cc(C)c(NC(c2ccccc2)c2ccccc2)cc1OC | 16.1% (inactive)
C/C(O)=c1/ccc2cccc3nc(C)nc1c23 | 42.6% (inactive)
O=C(COC(=O)c1cnccn1)NCc1ccc2c(c1)OCO2 | -15.9% (inactive)
COc1cc(C(=O)N/N=C(\C)c2ccc3c(c2)OCO3)cc(OC)c1OC | 2.6% (inactive)
S=c1[nH]c2cc(Cl)ccc2s1 | -15.2% (inactive)
Cc1ccc(C)c(NC(=S)Nc2cccc3cnccc23)c1 | 50.3% (active)
COc1cc(OC)cc(-n2nnnc2SCC(=O)Nc2ccc(C(C)=O)cc2)c1 | 5.1% (inactive)
CC1=CC(=O)C=C(C)C1=NOC(=O)/C=C\c1ccccc1 | 17.8% (inactive)
O=C(Nc1ncc(Cl)cc1Cl)c1c(F)cccc1Cl | -15.8% (inactive)
CN(C)C=Nc1c(Br)cc(Br)c2nonc12 | 70.8% (active)
COc1ccccc1NC(=O)N(Cc1cccs1)Cc1cc2cc3c(cc2[nH]c1=O)OCO3 | 9.9% (inactive)
Cc1cc(C)n2ncnc2n1 | 5.9% (inactive)
C=CCN1C(=O)C(C)(C)Nc2ccccc21 | 6.9% (inactive)
